Assay [1] is described as follows: ATG_PBREM_CIS: Attagene CIS-FACTORIAL HepG2 Assay for human Phenobarbital-responsive Enhancer Module (PBREM) (AID 2282955). Particulars: HepG2 PBREM cis-reporter, Attagene multiplexed transcription; actives raise or lower the signal. The method in brief: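 HepG2, transient MRTU transfection, 24 h dosing; RNA → oligo(dT) RT → PCR → 6-FAM extension → HpaI → CE. Bidirectional fit vs DMSO.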

Assay [2] addresses Paired box protein Pax-6 (Homo sapiens) (UniProt P26367). The experiment in a line: ATG_Pax6_CIS: Attagene CIS-FACTORIAL HepG2 Assay for human Paired Box 6 (PAX6) (AID 2282956). Particulars: HepG2 CIS-FACTORIAL PAX6 reporter transcription, RNA readout; actives raise or lower the signal. The essentials: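 After twenty-four hours of chemical exposure, transfected HepG2 cells are harvested for RNA. Cis-promoter reporter transcripts are amplified, fluorescently labelled and sized by capillary electrophoresis, with gain and loss of signal scored against DMSO.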

Assay [3] can be described thus: ATG_PXRE_CIS: Attagene CIS-FACTORIAL HepG2 Assay for human Pregnane X Receptor Element (PXRE) (AID 2282957). Conditions: HepG2 Attagene CIS-FACTORIAL PXRE reporter, mRNA; actives raise or lower the signal. The essentials:
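Cells: HepG2, transiently transfected reporter units under cis promoter control. Exposure: 24 h. Detection: reporter mRNA via RT-PCR/CE fluorescence; bidirectional fitting, DMSO-referenced.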

The nature of assay [4]: ATG_Sox_CIS: Attagene CIS-FACTORIAL HepG2 Assay for human SRY-box transcription factor (SOX) (AID 2282960). Particulars: HepG2 Attagene cis-factorial SOX reporter, mRNA; actives raise or lower the signal. The essentials: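 Cells were transfected with reporter constructs under cis-regulatory promoters, then exposed to chemicals for 24 h. Reporter transcripts were quantified by fluorescence after RT-PCR and capillary electrophoresis; activity was fitted in both directions against DMSO.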

The target in assay [5] is Transcription factor Sp1 (Homo sapiens) (UniProt P08047). The experiment in a line: ATG_Sp1_CIS: Attagene CIS-FACTORIAL HepG2 Assay for human Specificity Protein 1 (Sp1) (AID 2282961). Particulars: HepG2 Sp1 cis-reporter transcription, actives raise or lower the signal. The method in brief: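 Measures mRNA induction of an Sp1-linked reporter in HepG2 cells 24 h post-dosing. Multiplexed reporters read by RT-PCR and capillary electrophoresis; DMSO serves as negative control and baseline.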

Assay [6] can be described thus: ATG_SREBP_CIS: Attagene CIS-FACTORIAL HepG2 Assay for human Sterol Regulatory Element Binding (SREBP) (AID 2282962). Conditions: HepG2 Attagene cis-factorial SREBP reporter, mRNA; actives raise or lower the signal. The essentials:
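Twenty-four hours after chemical dosing of transfected HepG2 cultures, reporter RNA was converted to cDNA, amplified, end-labelled with 6-FAM and resolved by capillary electrophoresis. Responses were fitted relative to DMSO.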

Assay [7] addresses Signal transducer and activator of transcription 3 (Homo sapiens) (UniProt P40763). As to the kind of experiment: ATG_STAT3_CIS: Attagene CIS-FACTORIAL HepG2 Assay for human Signal Transducer and Activator of Transcription 3 (STAT3) (AID 2282963). Conditions: HepG2, Attagene cis-factorial STAT3 reporter transcription; actives raise or lower the signal. The essentials: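 Values derive from bidirectional fits relative to DMSO of reporter mRNA levels, measured by RT-PCR with capillary electrophoresis, in HepG2 cells carrying transiently transfected cis-regulated reporter units and exposed 24 h.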

Assay [8] is described as follows: ATG_TA_CIS: Attagene CIS-FACTORIAL HepG2 Assay for human TA Basal Promoter (AID 2282964). Particulars: HepG2 Attagene CIS-factorial TA basal promoter reporter; actives raise or lower the signal. The essentials: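 Background-control readout: TA basal promoter reporter mRNA, fitted in both directions relative to DMSO. Measured by RT-PCR and capillary electrophoresis 24 hours after treating HepG2 human liver cells transiently carrying multiplexed cis-regulated reporter constructs.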

Assay [9] can be described thus: ATG_TCF_b_cat_CIS: Attagene CIS-FACTORIAL HepG2 Assay for human T-Cell-Factor with beta-catenin (TCF/b-cat) (AID 2282965). Conditions: HepG2 TCF/beta-catenin cis-reporter transcription, actives raise or lower the signal. The method in brief:
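Cells of the HepG2 line carry transiently transfected reporter units whose promoters respond to endogenous factors. Twenty-four hours post-dosing, reporter mRNA induction is measured by fluorescent RT-PCR and capillary electrophoresis, with DMSO as baseline.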

Assay [10] can be described thus: ATG_TAL_CIS: Attagene CIS-FACTORIAL HepG2 Assay for human TAL Basal Promoter (AID 2282966).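 Further: background control endpoint measuring basal TAL promoter reporter mRNA not a specific factor.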 Particulars: HepG2 Attagene cis-factorial TAL promoter reporter; actives raise or lower the signal. The method in brief: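 RT-PCR plus capillary electrophoresis quantifies reporter mRNA induction in transiently transfected HepG2 cells after 24 h chemical treatment. DMSO serves as negative control and baseline for bidirectional fitting.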

Assay [11] in a line: ATG_TGFb_CIS: Attagene CIS-FACTORIAL HepG2 Assay for human Transforming Growth Factor (TGF) (AID 2282967). Particulars: HepG2 Attagene CIS TGFb reporter, mRNA transcription; actives raise or lower the signal. The method in brief:
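Endogenous TGFB1-linked transcription factor activity read as reporter mRNA via RT-PCR and capillary electrophoresis, 24 h after dosing transiently transfected HepG2 cells. Gain or loss of signal fitted relative to DMSO.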

The nature of assay [12]: ATG_VDRE_CIS: Attagene CIS-FACTORIAL HepG2 Assay for human Vitamin D Receptor Element (VDRE) (AID 2282968). Conditions: HepG2 VDRE cis-reporter transcription, actives raise or lower the signal. The method in brief:
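Cell-based multiplexed reporter format in human liver HepG2 cells, 24 h post-dose. Fluorescence from capillary electrophoresis of reporter cDNA gives the signal, with DMSO as negative control and baseline.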

The target in assay [13] is Estrogen receptor (Homo sapiens) (UniProt P03372). As to the kind of experiment: ATG_ERa_TRANS: Attagene TRANS-FACTORIAL HepG2 Assay for human Estrogen Receptor alpha (ERa) (AID 2282970; active means hit-call score of the fitted dose curve at least 0.9, where 1 is the maximum). Conditions: HepG2 Attagene TRANS ERa GAL4 reporter, mRNA. The method in brief:
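Cells: HepG2, transiently transfected. Construct: GAL4-UAS reporter units regulated by exogenous NR-Gal4 chimeras. Time: 24 h. Detection: reporter mRNA by RT-PCR, capillary electrophoresis, fluorescence. Baseline: DMSO, upward fitting.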

Assay [14] can be described thus: ATG_GAL4_TRANS: Attagene TRANS-FACTORIAL HepG2 Assay for GAL4 (Internal Marker) (AID 2282976; active means hit-call score of the fitted dose curve at least 0.9, where 1 is the maximum). Particulars: HepG2 Attagene TRANS GAL4 internal marker reporter. The essentials:
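In transfected human HepG2 liver cells dosed 24 h, GAL4 reporter mRNA serves as a baseline marker. Detection by RT-PCR with fluorescent capillary electrophoresis, activity fitted upward relative to DMSO.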

Assay [15] addresses Steroid hormone receptor ERR1 (Homo sapiens) (UniProt P11474). The experiment in a line: ATG_ERRa_TRANS: Attagene TRANS-FACTORIAL HepG2 Assay for human Estrogen-Related Receptor alpha (ERRa) (AID 2282971; active means hit-call score of the fitted dose curve at least 0.9, where 1 is the maximum). Particulars: HepG2 Attagene TRANS reporter, ERRa transactivation. The essentials:
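Reporter transcripts from ERRa-Gal4 chimera activity measured in transiently transfected human HepG2 cells 24 hours after dosing, using RT-PCR with 6-FAM primer extension, HpaI digestion and capillary electrophoresis; DMSO is baseline.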

In assay [16] the target is X-box-binding protein 1 (Homo sapiens) (UniProt P17861). The experiment in a line: ATG_Xbp1_CIS: Attagene CIS-FACTORIAL HepG2 Assay for human X-box Binding Protein 1 (XBP1) (AID 2282972). Conditions: HepG2 XBP1 cis-element reporter, Attagene multiplex; actives raise or lower the signal. The essentials: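 After a 24-hour chemical exposure of HepG2 cells carrying cis-regulated reporters, reporter mRNA levels are assessed. Quantification uses RT-PCR, 6-FAM labelling and capillary electrophoresis. Gain- or loss-of-signal is fitted against DMSO.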

Assay [17] is described as follows: ATG_RORE_CIS: Attagene CIS-FACTORIAL HepG2 Assay for human RAR-related Orphan Receptor Element (RORE) (AID 2282959). Conditions: HepG2 Attagene cis-factorial RORE reporter, mRNA; actives raise or lower the signal. The method in brief: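 Multiplexed reporter assay measuring mRNA induction from a cis promoter element in transiently transfected HepG2 cells after 24 h treatment. Detection via RT-PCR and capillary electrophoresis fluorescence; DMSO serves as baseline.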

The target of assay [18] is Nuclear receptor subfamily 1 group I member 3 (Homo sapiens) (UniProt Q14994). The experiment in a line: ATG_CAR_TRANS: Attagene TRANS-FACTORIAL HepG2 Assay for human Constitutive Androstane Receptor (CAR) (AID 2282969; active means hit-call score of the fitted dose curve at least 0.9, where 1 is the maximum;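 further: activators raise reporter mRNA above DMSO so AC50 marks induction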). Conditions: HepG2 Attagene TRANS-FACTORIAL CAR reporter. The method in brief:
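HepG2 cells transiently transfected with GAL4-UAS reporter units; TRANS format reads activity of exogenous chimeric NR-Gal4 protein. After 24 h dosing, reporter mRNA quantified by RT-PCR, 6-FAM labelling and capillary electrophoresis; gain of signal fitted against DMSO.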

The nature of assay [19]: ATG_M_19_TRANS: Attagene TRANS-FACTORIAL HepG2 Assay for M19 Transcription Factor (Internal Marker) (AID 2282974; active means hit-call score of the fitted dose curve at least 0.9, where 1 is the maximum). Conditions: HepG2 Attagene TRANS-FACTORIAL M19 internal marker reporter. The method in brief:
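After transfection of HepG2 with GAL4-UAS-driven reporter constructs, cells are dosed for 24 h. Total RNA is reverse-transcribed, reporter sequences PCR-amplified and labelled, then HpaI-digested and sized by capillary electrophoresis.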

SMILES strings stand for the structures. Results filed as inconclusive are left out. Activity calls are given as the source filed them. How the source made its calls, unless noted: active means hit-call score of the fitted dose curve at least 0.9, where 1 is the maximum; inactive means score below 0.9.

Chain of Paired box protein Pax-6 (Homo sapiens) (P26367 whole entry, looked up): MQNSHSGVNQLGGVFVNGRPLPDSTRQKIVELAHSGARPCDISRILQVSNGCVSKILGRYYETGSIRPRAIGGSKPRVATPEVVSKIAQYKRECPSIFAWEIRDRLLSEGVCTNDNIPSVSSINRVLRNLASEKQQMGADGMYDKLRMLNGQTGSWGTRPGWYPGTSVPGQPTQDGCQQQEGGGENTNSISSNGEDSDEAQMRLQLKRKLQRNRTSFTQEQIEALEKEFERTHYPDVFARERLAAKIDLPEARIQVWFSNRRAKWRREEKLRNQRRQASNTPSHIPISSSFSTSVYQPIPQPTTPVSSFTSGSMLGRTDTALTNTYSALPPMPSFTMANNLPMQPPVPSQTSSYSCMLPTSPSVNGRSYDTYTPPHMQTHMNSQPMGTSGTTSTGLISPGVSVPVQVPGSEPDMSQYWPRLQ
Chain of X-box-binding protein 1 (Homo sapiens) (P17861 whole entry, looked up): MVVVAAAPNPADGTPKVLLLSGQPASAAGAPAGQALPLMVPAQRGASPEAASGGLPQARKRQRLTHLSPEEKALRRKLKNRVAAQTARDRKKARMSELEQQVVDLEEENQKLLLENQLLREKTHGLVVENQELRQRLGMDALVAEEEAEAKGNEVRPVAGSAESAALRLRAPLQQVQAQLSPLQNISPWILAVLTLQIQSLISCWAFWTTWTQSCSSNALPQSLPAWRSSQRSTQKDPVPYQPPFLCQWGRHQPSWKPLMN
Chain of Estrogen receptor (Homo sapiens) (P03372 whole entry, looked up, the tested form may be a part): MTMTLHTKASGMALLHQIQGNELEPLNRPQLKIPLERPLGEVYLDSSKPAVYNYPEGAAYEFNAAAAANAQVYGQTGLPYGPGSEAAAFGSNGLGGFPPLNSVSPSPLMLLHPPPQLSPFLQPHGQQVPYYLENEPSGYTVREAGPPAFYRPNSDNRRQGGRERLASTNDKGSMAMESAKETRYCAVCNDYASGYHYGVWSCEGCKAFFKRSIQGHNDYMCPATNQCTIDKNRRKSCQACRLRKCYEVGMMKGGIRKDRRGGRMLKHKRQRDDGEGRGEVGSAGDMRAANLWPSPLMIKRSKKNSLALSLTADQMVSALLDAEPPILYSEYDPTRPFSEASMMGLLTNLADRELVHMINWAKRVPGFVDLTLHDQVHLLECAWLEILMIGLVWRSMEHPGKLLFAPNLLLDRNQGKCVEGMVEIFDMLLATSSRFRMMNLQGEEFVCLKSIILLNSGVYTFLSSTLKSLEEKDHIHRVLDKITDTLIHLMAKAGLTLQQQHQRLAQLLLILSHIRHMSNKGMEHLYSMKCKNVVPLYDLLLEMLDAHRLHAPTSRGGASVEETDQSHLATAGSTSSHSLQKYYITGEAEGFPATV
Chain of Transcription factor Sp1 (Homo sapiens) (P08047 whole entry, looked up): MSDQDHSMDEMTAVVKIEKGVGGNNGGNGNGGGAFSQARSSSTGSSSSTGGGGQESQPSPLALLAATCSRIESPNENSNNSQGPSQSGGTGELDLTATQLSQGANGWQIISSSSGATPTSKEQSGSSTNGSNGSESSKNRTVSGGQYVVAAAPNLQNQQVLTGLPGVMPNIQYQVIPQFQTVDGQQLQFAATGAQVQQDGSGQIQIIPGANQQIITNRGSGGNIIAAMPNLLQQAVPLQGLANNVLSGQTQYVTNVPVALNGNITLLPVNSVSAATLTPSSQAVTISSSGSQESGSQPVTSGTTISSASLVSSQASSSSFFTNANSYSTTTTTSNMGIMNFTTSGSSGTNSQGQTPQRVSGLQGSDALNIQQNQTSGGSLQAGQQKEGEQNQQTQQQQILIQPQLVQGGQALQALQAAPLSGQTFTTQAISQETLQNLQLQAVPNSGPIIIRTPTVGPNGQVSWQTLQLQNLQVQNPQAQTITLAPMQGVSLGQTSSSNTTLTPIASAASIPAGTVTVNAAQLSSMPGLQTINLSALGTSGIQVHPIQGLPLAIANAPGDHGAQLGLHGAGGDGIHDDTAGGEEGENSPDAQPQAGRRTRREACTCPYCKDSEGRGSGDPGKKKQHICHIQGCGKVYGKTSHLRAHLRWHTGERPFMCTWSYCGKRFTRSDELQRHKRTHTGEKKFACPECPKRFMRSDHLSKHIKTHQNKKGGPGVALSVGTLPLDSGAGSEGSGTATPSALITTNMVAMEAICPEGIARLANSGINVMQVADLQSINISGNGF
Chain of Nuclear receptor subfamily 1 group I member 3 (Homo sapiens) (Q14994 whole entry, looked up, the tested form may be a part): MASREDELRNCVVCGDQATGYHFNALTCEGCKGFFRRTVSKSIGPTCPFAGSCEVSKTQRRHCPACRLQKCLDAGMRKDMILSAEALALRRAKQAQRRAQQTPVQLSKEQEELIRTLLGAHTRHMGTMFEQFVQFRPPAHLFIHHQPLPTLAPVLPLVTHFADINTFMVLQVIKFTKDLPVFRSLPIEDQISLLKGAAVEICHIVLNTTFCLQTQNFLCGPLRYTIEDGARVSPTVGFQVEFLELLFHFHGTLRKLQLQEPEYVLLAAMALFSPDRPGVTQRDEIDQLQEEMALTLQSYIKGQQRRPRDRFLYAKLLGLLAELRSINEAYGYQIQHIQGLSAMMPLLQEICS
Chain of Signal transducer and activator of transcription 3 (Homo sapiens) (P40763 whole entry, looked up): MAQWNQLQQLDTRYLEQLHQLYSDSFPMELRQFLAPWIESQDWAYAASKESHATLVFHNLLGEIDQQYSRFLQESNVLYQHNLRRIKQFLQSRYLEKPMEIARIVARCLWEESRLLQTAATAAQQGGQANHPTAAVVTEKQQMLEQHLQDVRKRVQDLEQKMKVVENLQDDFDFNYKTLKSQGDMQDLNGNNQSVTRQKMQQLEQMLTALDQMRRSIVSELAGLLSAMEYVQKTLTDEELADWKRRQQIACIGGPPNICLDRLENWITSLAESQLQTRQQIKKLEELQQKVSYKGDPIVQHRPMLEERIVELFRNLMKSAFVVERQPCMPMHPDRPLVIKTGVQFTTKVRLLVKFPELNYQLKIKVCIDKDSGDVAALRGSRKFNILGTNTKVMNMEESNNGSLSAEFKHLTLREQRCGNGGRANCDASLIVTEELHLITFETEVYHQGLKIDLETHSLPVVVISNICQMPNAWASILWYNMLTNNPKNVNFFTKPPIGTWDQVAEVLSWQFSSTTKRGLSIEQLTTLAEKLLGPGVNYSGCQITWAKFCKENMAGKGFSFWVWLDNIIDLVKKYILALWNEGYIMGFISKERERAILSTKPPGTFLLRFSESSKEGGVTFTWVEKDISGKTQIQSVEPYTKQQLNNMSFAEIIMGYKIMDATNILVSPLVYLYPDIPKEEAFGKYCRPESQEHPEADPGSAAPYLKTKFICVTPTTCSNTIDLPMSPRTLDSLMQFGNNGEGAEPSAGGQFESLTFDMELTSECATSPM
Chain of Steroid hormone receptor ERR1 (Homo sapiens) (P11474 whole entry, looked up, the tested form may be a part): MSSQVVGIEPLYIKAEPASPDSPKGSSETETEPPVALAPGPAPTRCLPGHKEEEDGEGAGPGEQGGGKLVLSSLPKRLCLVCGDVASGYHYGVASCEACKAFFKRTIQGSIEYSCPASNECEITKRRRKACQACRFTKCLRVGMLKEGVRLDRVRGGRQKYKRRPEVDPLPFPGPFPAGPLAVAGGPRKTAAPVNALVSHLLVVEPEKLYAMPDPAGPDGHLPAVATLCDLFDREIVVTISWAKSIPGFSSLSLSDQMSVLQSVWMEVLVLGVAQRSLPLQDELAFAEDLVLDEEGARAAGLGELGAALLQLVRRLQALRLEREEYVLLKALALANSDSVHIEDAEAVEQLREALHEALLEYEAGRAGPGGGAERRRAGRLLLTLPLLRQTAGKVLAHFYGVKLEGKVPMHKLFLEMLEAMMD

Take `CCOc1ccc(NC(N)=O)cc1`: the result in assay [1], in assay [2], in assay [3], in [4], in [5] and in [6] was inactive. Besides, the result in assay [7], in [8], in [9], in [10], in [11] and in assay [12] was inactive. In addition, the call in [13] and in assay [14] was inactive.
Turning to `CC(=O)CC(=O)Nc1ccccc1C`, the result in assay [1], in assay [2], in assay [3], in assay [4], in assay [5] and in assay [6] was inactive. The compound was called inactive in assay [8], in assay [9], in [10], in [11], in [12] and in assay [15]. Further, the compound was called inactive in [16].
On to `CCN1CCCC1=O`, for which the result in assay [1], in assay [2], in [3], in assay [17], in [5] and in [6] was inactive. The outcome in assay [9], in assay [10], in assay [11], in assay [12], in [18] and in assay [16] was inactive.
Take `CC(C)CCOCc1ccccc1`: the outcome in [1], in assay [2], in assay [3], in assay [17], in assay [4] and in assay [5] was inactive. For the same compound, the compound was called inactive in [6], in assay [8], in assay [9], in assay [10], in assay [11] and in assay [12]. Moreover, the outcome in assay [13], in [16] and in [14] was inactive.
Usually AC50 stands for the midpoint of the concentration-response curve, whichever way the signal moves. Consider `CN(C)c1ccc2nc3ccc(=[N+](C)C)cc-3sc2c1`, for which the result in assay [1], in assay [2], in assay [17], in assay [4], in [5] and in [6] was inactive. In addition, the compound was classed as inactive in [8], in [9], in [10], in assay [11], in assay [18] and in assay [13]. Moreover, the call in assay [16] and in [19] was inactive. In addition, the AC50 in assay [3] is 3.95 µM (active).

The values are drawn from PubChem BioAssay (EPA / NIEHS).
